Experimental findings from PubChem BioAssay (NCATS) are described below.

Inconclusive results are not listed. Where a call stands in place of a potency, no number is given. Activity calls are given as the source filed them. Calls follow the shape of the dose curve; as a rule, active = well fitted cell-killing curve with a large enough effect; inconclusive = small, poorly fitted or top-dose-only effect, or effect the other way; inactive = flat fitted curve, though single readings scatter.

In one assay the test system is CAOV3. Briefly: Primary qHTS to identify gynecologic anti-cancer compounds using libraries of approved drugs and bioactive compounds (AID 1345084). Also: nearly all actives have a fitted effect of over 55% in size. To be noted: Gynecologic cancer cell panel viability, ATPlite luminescence, 48 h; series mostly up to 57.5 µM. In a few lines: (§1)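 Cells, 1,000 per well, were allowed to settle for 16 h at 37 C before compound addition. Five concentrations were tested for 48 h, and viability was read by ATPlite luminescence after 15 min at room temperature.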
In general terms: In qHTS, concentration-response curves come from the screen itself.
Take `CN(C)C(=N)N=C(N)N`: the Potency result was “inactive”.

Consider `NCCCCCC(=O)O`, for which the Potency result is “inactive”.

With `O=C(c1ccc(OCCN2CCCCC2)cc1)c1c(-c2ccc(O)cc2)sc2cc(O)ccc12`, the Potency entry is “inactive”.

On to `C[C@H]1c2cccc(O)c2C(O)=C2C(=O)[C@]3(O)C(O)=C(C(N)=O)C(=O)[C@@H](N(C)C)[C@@H]3[C@@H](O)[C@@H]21`, for which the Potency entry was “inactive”.

As to `CS(=O)(=O)Nc1ccc([N+](=O)[O-])cc1Oc1ccccc1`, the Potency entry was “inactive”.

Take `O=c1c(O)c(-c2ccc(O)c(O)c2)oc2cc(O)cc(O)c12`: the Potency entry was “inactive”.

As for `CN(C)c1nc(N(C)C)nc(N(C)C)n1`, the Potency entry is “inactive”.

As for `CCCNCC(O)COc1ccccc1C(=O)CCc1ccccc1` (configuration not stated), the Potency result was “inactive”.

As for `NC(=O)NO`, the Potency entry was “inactive”.

Take `CC(C)NCC(O)COc1ccc(CCOCC2CC2)cc1` (configuration not stated): the Potency entry was “inactive”.

As to `COc1ccc(CCN(C)CCCC(C#N)(c2ccc(OC)c(OC)c2)C(C)C)cc1OC` (configuration not stated), the Potency result was “inactive”.

For `COc1nc(C)nc(Cl)c1NC1=NCCN1`, the Potency entry is “inactive”.

For the molecule `O=C1N(c2ccccc2)c2ccccc2C1(Cc1ccncc1)Cc1ccncc1`, the Potency entry was “inactive”.

Consider `Cc1cnc(C(=O)NCCc2ccc(S(=O)(=O)NC(=O)NC3CCCCC3)cc2)cn1`, for which the Potency entry is “inactive”.

For the molecule `CCc1cccc2c3c([nH]c12)C(CC)(CC(=O)O)OCC3` (configuration not stated), the Potency result was “inactive”.

For the molecule `CC(C)(C)C(=O)Oc1ccc(S(=O)(=O)Nc2ccccc2C(=O)NCC(=O)O)cc1`, the Potency result was “inactive”.

For a further assay, the system named is CASKI. The description is as above. As to conditions: Gynecologic cancer cell panel viability, ATPlite luminescence, 48 h; series mostly up to 57.5 µM. In a few lines: as §1
A general note: Cellular ATP, detected with luciferase, serves as a proxy for viable cell number.
As for `CN(C)C(=N)N=C(N)N`, the Potency result is “inactive”.

Take `CC12CC3CC(C)(C1)CC(N)(C3)C2`: the Potency result was “inactive”.

With `Clc1ccc2c(c1)C(N1CCNCC1)=Nc1ccccc1O2`, the Potency entry was “inactive”.

In the case of `CCOC(=O)Nc1ccc(NCc2ccc(F)cc2)nc1N`, the Potency entry is “inactive”.

As for `NCCCCCC(=O)O`, the Potency entry was “inactive”.

Regarding `O=C(c1ccc(OCCN2CCCCC2)cc1)c1c(-c2ccc(O)cc2)sc2cc(O)ccc12`, the Potency entry was “inactive”.

`Cn1c(=O)c2c(ncn2C)n(C)c1=O`: the Potency entry was “inactive”.

Turning to `CS(=O)(=O)Nc1ccc([N+](=O)[O-])cc1Oc1ccccc1`, the Potency entry is “inactive”.

On to `Cn1cnc2c1c(=O)[nH]c(=O)n2C`, for which the Potency result is “inactive”.

On to `CC(C)C(=O)Nc1ccc([N+](=O)[O-])c(C(F)(F)F)c1`, for which the Potency result is “inactive”.

Regarding `O=c1c(O)c(-c2ccc(O)c(O)c2)oc2cc(O)cc(O)c12`, the Potency result is “inactive”.

With `CN(C)c1nc(N(C)C)nc(N(C)C)n1`, the Potency entry was “inactive”.

For `CC(C(=O)O)c1cccc(C(=O)c2ccccc2)c1` (configuration not stated), the Potency result is “inactive”.

`CCCNCC(O)COc1ccccc1C(=O)CCc1ccccc1` (configuration not stated): the Potency entry is “inactive”.

Turning to `Clc1ccc(C(c2ccccc2Cl)C(Cl)Cl)cc1` (configuration not stated), the Potency entry is “inactive”.

For the molecule `Nc1ccn([C@H]2CC[C@@H](CO)O2)c(=O)n1`, the Potency result was “inactive”.

Regarding `NS(=O)(=O)c1cc2c(cc1Cl)NCNS2(=O)=O`, the Potency result was “inactive”.

`Nc1nc2c(ncn2COC(CO)CO)c(=O)[nH]1`: the Potency result is “inactive”.

For the molecule `NC(=O)NO`, the Potency entry is “inactive”.

On to `CC(C)NCC(O)COc1ccc(CCOCC2CC2)cc1` (configuration not stated), for which the Potency entry was “inactive”.

As for `COc1ccc(CCN(C)CCCC(C#N)(c2ccc(OC)c(OC)c2)C(C)C)cc1OC` (configuration not stated), the Potency entry was “inactive”.

In the case of `C[C@@H]1CC(=O)NN=C1c1ccc(NN=C(C#N)C#N)cc1`, the Potency entry was “inactive”.

Take `CS(=O)(=O)CCNCc1ccc(-c2ccc3ncnc(Nc4ccc(OCc5cccc(F)c5)c(Cl)c4)c3c2)o1`: the Potency result is “inactive”.

Take `COc1nc(C)nc(Cl)c1NC1=NCCN1`: the Potency result is “inactive”.

Take `Cc1ccc(-c2cc(C(F)(F)F)nn2-c2ccc(S(N)(=O)=O)cc2)cc1`: the Potency entry was “inactive”.

Take `CN1C(C(=O)Nc2ccccn2)=C(O)c2ccccc2S1(=O)=O`: the Potency result is “inactive”.

Consider `Cc1cnc(C(=O)NCCc2ccc(S(=O)(=O)NC(=O)NC3CCCCC3)cc2)cn1`, for which the Potency result is “inactive”.

On to `CCc1cccc2c3c([nH]c12)C(CC)(CC(=O)O)OCC3` (configuration not stated), for which the Potency result is “inactive”.

On to `O=C1Cc2cc(CCN3CCN(c4nsc5ccccc45)CC3)c(Cl)cc2N1`, for which the Potency entry was “inactive”.

For `Cc1cn([C@H]2C=C[C@@H](CO)O2)c(=O)[nH]c1=O`, the Potency result was “inactive”.

Take `CC(C)(C)C(=O)Oc1ccc(S(=O)(=O)Nc2ccccc2C(=O)NCC(=O)O)cc1`: the Potency entry was “inactive”.
